Reference: PubChem BioAssay AID741 (SRMLSC, 2007)
Records with an inconclusive call do not appear. Active and inactive are the calls of the source. No stated cut-off is given here; in the data, active means toxicity enhancement factor above about 0.054; inconclusive means between about 0.00067 and that limit; inactive means weaker than that.

Experiment: reversers of MRP drug resistance, dose response, cell-based (AID 741)
Settings: MRP-overexpressing cells, viability with/without cytotoxic drug; slope difference: measured here: slope difference tox minus reversal, stronger effect = higher value; toxicity enhancement factor: stronger effect = higher value; viability: measured here: viability series, compound alone, at 10 µM, stronger effect = lower value

Structure (SMILES) | slope difference | toxicity enhancement factor | viability
O=C1CCCC2C3CCCN4CCCC(CN12)C34 (stereo unspecified) | -0.494 | -0.0048 (inactive) | 94.7%
O[C@H]1[C@H](O)[C@@H](O)CN2CC[C@H](O)[C@H]12 | -0.39 | -0.0036 (inactive) | 98.5%
